The source of these data is article PMC7862700, “An all-to-all approach to the identification of sequence-specific readers for epigenetic DNA modifications on cytosine”.

Assay in all cases: DAPPL (digital affinity profiling via proximity ligation, sequencing); 10 mM Tris-HCl pH 7.5, 50 mM NaCl, 1 mM DTT, 4% glycerol, room temperature, 30 min; GST-TFs on glutathione beads, 16-mer random dsDNA library, 0.1% formaldehyde crosslink after washing; high values mean tight binding
What all share (conditions): protein: recombinant; tags: N-terminal GST; dsDNA, one strand shown

One experiment deals with T1, GABPA (Homo sapiens, UniProt Q06546 1-454).
T1 sequence: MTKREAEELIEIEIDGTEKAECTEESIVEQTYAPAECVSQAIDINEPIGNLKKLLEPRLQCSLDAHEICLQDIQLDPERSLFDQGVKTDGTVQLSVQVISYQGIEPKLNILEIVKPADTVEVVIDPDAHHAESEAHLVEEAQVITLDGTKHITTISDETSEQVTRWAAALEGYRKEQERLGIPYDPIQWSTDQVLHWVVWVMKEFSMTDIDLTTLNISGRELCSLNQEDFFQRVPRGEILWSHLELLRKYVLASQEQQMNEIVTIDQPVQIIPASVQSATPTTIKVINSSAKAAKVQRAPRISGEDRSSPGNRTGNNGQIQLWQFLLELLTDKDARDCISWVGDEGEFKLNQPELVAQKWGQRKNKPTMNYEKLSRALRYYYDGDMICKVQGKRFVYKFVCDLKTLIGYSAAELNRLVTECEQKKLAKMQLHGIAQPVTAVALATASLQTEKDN
The gist of the method:
(§1)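 Sequencing on an Illumina NextSeq500 followed washing, crosslinking with 0.1% formaldehyde, proximity ligation (BsaI/T4 ligase, 1 h, 37 °C) and PCR amplification of pools that had been incubated for 30 min at room temperature with 200 nmole of a random double-stranded 16-mer DNA library in Tris/NaCl/DTT/glycerol buffer. Each pool held DNA-barcoded human transcription factors, expressed in yeast as GST fusions and captured on glutathione beads, plus a tag-only sample. Binding signal is a hexamer's read frequency for a factor divided by its frequency in the tag-only sample.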

The target of a further experiment is T2, ERG (Homo sapiens, UniProt P11308 1-479).
T2 sequence: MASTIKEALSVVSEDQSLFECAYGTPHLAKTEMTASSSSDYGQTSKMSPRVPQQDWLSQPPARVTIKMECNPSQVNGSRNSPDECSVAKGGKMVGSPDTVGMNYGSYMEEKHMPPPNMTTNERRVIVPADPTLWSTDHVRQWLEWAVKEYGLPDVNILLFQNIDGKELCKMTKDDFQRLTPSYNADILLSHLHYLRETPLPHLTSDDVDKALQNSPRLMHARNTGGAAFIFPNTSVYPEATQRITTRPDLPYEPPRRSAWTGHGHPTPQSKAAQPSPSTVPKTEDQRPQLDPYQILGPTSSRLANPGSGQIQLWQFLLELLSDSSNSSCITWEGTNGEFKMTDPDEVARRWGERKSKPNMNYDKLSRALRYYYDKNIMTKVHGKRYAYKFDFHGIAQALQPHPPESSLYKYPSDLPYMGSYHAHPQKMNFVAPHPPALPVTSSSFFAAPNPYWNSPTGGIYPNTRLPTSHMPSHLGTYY
The method in brief:
as §1

The target of a further experiment is T3, EHF (Homo sapiens, UniProt Q9NZC4 1-300).
T3 sequence: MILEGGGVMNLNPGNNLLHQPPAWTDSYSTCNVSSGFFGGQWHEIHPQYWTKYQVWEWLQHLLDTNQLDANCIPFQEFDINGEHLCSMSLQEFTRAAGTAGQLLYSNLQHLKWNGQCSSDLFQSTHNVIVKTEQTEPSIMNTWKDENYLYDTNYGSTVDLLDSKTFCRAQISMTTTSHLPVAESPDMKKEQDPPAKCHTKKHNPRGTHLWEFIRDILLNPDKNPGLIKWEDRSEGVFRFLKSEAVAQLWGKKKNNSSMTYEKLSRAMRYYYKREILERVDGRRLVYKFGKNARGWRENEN
The gist of the method:
as §1

The next experiment addresses SPIB (Homo sapiens, UniProt Q01892 1-262). The gist of the method: as §1
The next experiment deals with ETV5 (Homo sapiens, UniProt P41161 1-510). The gist of the method:
as §1

In another experiment the target is T4, SPIC (Homo sapiens, UniProt Q8N5J4 1-248).
T4 sequence: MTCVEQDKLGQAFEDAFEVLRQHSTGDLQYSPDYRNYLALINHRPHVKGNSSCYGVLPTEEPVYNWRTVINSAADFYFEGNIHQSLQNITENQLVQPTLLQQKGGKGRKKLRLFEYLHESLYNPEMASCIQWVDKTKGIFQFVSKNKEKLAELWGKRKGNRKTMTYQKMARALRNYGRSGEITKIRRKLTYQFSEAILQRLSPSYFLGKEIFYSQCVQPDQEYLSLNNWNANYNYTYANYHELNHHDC
The gist of the method: as §1

The target in another experiment is ELF4 (Homo sapiens, UniProt Q99607 1-663). The gist of the method:
as §1

Another experiment concerns the target T5, ETV3L (Homo sapiens, UniProt Q6ZN32 1-361).
T5 sequence: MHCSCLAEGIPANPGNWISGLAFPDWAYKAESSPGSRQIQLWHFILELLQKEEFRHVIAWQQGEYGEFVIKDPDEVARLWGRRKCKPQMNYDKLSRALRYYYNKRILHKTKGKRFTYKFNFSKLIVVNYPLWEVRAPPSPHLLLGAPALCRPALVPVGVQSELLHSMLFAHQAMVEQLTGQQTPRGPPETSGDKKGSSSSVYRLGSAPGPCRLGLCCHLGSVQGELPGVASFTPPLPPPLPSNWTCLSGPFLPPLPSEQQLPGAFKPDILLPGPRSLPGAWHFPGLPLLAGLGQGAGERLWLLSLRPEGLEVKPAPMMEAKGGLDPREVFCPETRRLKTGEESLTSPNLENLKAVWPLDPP
The method in brief:
as §1

The next experiment deals with T6, ETS2 (Homo sapiens, UniProt P15036 1-469).
T6 sequence: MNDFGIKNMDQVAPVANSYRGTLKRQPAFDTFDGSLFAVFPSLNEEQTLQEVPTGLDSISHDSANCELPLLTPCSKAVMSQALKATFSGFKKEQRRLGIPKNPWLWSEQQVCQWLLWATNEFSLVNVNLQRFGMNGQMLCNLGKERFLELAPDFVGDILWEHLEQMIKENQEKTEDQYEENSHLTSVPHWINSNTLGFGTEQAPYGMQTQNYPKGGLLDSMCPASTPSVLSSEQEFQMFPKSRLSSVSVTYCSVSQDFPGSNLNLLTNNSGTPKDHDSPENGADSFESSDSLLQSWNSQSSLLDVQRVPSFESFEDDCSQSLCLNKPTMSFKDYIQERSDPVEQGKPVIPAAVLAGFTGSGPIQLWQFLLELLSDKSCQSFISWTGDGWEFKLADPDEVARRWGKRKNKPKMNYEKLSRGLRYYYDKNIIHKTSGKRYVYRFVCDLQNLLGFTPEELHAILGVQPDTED
The method in brief: as §1

For the next experiment, the target named is T7, ETV7 (Homo sapiens, UniProt Q9Y603 1-341).
T7 sequence: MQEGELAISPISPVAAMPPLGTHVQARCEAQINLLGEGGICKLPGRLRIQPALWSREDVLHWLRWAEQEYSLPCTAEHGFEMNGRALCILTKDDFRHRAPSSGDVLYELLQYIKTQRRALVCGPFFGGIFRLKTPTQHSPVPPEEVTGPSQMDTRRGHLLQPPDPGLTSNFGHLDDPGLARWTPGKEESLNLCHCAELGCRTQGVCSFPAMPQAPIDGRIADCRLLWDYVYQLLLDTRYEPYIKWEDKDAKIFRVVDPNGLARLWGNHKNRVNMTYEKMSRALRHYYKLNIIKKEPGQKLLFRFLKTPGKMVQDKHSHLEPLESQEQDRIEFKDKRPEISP
The method in brief:
as §1

The target of another experiment is T8, ETV3 (Homo sapiens, UniProt P41162-2 1-143).
T8 sequence: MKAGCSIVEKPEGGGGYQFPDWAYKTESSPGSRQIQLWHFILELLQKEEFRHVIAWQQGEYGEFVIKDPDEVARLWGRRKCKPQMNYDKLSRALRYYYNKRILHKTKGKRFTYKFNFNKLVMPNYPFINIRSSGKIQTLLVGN
The gist of the method: as §1

Chain of ELF4 (Q99607 whole entry): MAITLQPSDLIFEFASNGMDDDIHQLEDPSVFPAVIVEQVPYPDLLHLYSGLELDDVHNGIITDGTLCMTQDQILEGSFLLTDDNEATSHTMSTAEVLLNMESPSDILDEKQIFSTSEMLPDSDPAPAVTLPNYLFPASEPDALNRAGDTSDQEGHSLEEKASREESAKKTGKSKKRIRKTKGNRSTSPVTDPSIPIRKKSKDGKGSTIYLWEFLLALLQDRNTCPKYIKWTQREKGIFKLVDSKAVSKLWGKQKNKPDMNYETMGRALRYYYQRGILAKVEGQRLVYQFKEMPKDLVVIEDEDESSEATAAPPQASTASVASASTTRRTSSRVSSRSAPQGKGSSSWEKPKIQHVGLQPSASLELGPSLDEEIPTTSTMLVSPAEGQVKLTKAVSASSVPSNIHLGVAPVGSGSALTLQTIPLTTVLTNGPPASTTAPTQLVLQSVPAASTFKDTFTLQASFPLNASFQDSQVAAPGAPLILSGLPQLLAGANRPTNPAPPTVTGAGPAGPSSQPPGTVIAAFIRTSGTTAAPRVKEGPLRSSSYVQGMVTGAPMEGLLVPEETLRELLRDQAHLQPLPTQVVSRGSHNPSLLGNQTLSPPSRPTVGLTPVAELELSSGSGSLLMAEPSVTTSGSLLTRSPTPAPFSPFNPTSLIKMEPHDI
Chain of ETV5 (P41161 whole entry): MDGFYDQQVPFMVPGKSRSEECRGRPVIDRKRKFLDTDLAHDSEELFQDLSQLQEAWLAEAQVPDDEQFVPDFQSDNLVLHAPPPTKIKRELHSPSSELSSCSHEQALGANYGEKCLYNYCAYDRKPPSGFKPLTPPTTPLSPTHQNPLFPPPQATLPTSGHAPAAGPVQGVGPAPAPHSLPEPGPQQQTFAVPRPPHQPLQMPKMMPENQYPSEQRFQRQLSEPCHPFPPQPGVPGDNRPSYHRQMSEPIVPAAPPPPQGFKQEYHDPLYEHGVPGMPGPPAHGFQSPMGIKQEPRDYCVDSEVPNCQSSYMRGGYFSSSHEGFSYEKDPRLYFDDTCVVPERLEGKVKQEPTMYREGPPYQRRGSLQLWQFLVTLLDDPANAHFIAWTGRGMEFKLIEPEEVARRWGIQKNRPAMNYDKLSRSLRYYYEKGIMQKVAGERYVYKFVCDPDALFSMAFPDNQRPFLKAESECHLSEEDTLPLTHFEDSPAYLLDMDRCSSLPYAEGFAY
Chain of SPIB (Q01892 whole entry): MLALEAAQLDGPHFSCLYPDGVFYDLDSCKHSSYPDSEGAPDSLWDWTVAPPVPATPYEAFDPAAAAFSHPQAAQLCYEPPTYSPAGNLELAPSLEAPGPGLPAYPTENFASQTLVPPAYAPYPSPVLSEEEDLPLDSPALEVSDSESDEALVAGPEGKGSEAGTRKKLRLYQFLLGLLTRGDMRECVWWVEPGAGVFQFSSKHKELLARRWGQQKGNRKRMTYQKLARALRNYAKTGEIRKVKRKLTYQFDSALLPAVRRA

For CGGCTG, the binding signal in the experiment with GABPA was 1.03 fold enrichment (6-mer frequency, TF over GST control); with ERG, 1.04 fold enrichment (6-mer frequency, TF over GST control); in the experiment with EHF, 1.05 fold enrichment (6-mer frequency, TF over GST control); with SPIB it was 1.03 fold enrichment (6-mer frequency, TF over GST control); with ETV5, 1.01 fold enrichment (6-mer frequency, TF over GST control); in the experiment with SPIC, 1.12 fold enrichment (6-mer frequency, TF over GST control). In addition, the binding signal with ELF4 was 1.12 fold enrichment (6-mer frequency, TF over GST control); with ETV3L, 1.02 fold enrichment (6-mer frequency, TF over GST control); in the experiment with ETS2, 1.07 fold enrichment (6-mer frequency, TF over GST control); in the experiment with ETV7, 1.1 fold enrichment (6-mer frequency, TF over GST control); with ETV3, 1.01 fold enrichment (6-mer frequency, TF over GST control).
